A short description of test [1]: inhibitors of TNFa-induced NFkB p65 translocation, primary screen, imaging, HUVEC, MLSMR starter and 10KST1 sets (AID 438;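 active = inhibition above 20% together with a positive visual image hit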;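 note: compound added about 3h40 before a 20 min TNFalpha stimulation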;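 for inhibition: signal is the nuclear over cytoplasmic p65 intensity ratio per well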). As to conditions: HUVEC TNFa-induced p65 nuclear translocation; cell count: measured here: nuclei count (cytotoxicity indicator), at 2.08 µM; inhibition: at 2 µM, stronger effect = higher value, 0% TNFa-plus-vehicle, 100% no-TNFa wells.
Test [2] is described as follows: inhibitors of mutant huntingtin aggregation, primary screen, imaging, exon1htt(103Q)mCFP cells, high-content imaging (AID 483).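 For nuclei count: percent of the per-plate median nuclei count of sample wells.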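 Note: compound exposure lasted 3 days before fixation.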 As to conditions: exon1htt(103Q)mCFP cell line, aggregate imaging, at 2 µM; inhibition of aggregation: stronger effect = higher value; nuclei count: measured here: cell count, toxicity.
A short description of test [3]: inhibitors of E-selectin induction by TNFa, primary screen, imaging, HUVEC, immunofluorescence, MLSMR starter and 10KST1 sets (AID 487;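 active = visually confirmed hit in the image check and inhibition above 20%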;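 for inhibition: signal is fraction of cell area covered by stained E-selectin grains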;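 for nuclei count: 100% = median nuclei count of all wells on the same plate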). As to conditions: HUVEC TNFalpha-induced E-selectin immunofluorescence imaging, at 2 µM; inhibition: stronger effect = higher value; nuclei count: measured here: cell number, toxicity.
For test [4], the target named is Voltage-gated potassium channel subunit beta-2 (Rattus norvegicus) (UniProt P62483). The test is described as follows: KvBeta enzyme negative modulators, primary screen, biochemical, NADPH fluorescence (AID 622;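 active = fluorescence slope higher than the sample average by over 3 SD, cut at about -0.22 in these data, passing the limit was not always enough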;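 note: slope of raw intensity against log time taken from 70 to 1610 s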). The conditions noted are these: recombinant KvBeta, 4-cyanobenzaldehyde reduction, at 10 µM, stronger effect = higher value.
Voltage-gated potassium channel subunit beta-2 (Rattus norvegicus), sequence (P62483 whole entry, looked up): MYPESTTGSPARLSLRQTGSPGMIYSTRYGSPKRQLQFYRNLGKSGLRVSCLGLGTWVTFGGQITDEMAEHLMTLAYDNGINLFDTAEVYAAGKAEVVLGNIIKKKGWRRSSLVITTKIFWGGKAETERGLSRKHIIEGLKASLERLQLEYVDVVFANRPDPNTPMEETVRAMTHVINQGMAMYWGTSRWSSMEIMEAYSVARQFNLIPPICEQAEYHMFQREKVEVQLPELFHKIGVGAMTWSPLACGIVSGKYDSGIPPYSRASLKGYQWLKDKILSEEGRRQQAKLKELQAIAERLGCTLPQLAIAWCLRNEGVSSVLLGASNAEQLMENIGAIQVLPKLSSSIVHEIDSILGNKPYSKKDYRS
Test [5] shares this target. The test is described as follows: KvBeta positive modulators, primary screen, biochemical, NADPH fluorescence (AID 623;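 active = NADPH fluorescence slope more negative than the mean of all samples by about 3 SD, 99.7% confidence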;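 note: fluorescence intensity change per second fitted from 20 to 320 s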). The conditions noted are these: Recombinant KvBeta, NADPH fluorescence decrease slope, 10 min; at 10 µM; stronger effect = lower value.
Test [6] concerns the target Alpha-2C adrenergic receptor (Homo sapiens) (UniProt P18825). The test is described as follows: modulators of alpha2C/GIRK thallium flux, primary screen, cell-based, HEK293 alpha2C/GIRK1/2 (AID 624;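 active = fluorescence slope after compound addition differing from the mean of all screened samples at 99.7% confidence, in either direction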;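 note: slope of fluorescence ratio to pre-addition baseline per second over 15 to 24 s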). As to conditions: thallium flux BTC fluorescence, at 10 µM, actives lie on both sides.
Test [7] can be described thus: inhibitors of Sendai virus-induced IRF3 signaling, primary screen, TLR/RLR signaling modifier project, cell-based, Sendai virus stimulus, luciferase, 10K MLSCN set (AID 602276;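 active = inhibition at or above 50% at 10 µM; inactive = inhibition below 50%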;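 note: firefly luciferase from ISG56 promoter only with Renilla not read in this screen; 0% = Sendai virus plus DMSO and 100% = medium plus DMSO without virus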). The conditions noted are these: HEK293 RL24 IRF3 luciferase reporter, at 10 µM, stronger effect = higher value. On the technique in general: Reporter assays use an easily measured gene product as a stand-in for the process of interest.

A short description of test [8]: inhibitors of poly I:C-induced TLR3 signaling, primary screen, cell-based, poly I:C stimulus, luciferase, 10K MLSCN set (AID 602277;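 active = inhibition of the reporter signal at or above 50%; inactive = inhibition below 50%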). As to conditions: HEK293-TLR3 RL24 IRF3 luciferase reporter, at 10 µM, stronger effect = higher value.

Calls of active or inactive are those of the source.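 Rule for the calls, unless noted: active = visual image review flags a hit and inhibition of aggregation exceeds 20%; inconclusive = visual hit but inhibition at or below 20%; inactive = no hit on visual image review.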

A word on the inhibition: it is the drop in the measured response relative to a control, in per cent.

Alpha-2C adrenergic receptor (Homo sapiens), sequence (P18825 whole entry, looked up): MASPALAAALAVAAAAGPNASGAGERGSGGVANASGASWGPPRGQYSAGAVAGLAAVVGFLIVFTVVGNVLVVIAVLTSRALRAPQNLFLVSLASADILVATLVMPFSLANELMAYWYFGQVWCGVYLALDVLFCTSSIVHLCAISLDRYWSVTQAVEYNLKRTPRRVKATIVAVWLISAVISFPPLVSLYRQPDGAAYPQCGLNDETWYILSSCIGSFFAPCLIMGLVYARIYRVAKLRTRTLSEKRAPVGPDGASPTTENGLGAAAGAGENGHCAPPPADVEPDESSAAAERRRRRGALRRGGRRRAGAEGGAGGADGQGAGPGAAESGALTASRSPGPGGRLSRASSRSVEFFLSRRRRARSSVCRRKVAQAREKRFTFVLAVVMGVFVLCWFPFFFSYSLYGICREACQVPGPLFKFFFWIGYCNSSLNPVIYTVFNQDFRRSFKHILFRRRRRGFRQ

As for `O=C1OCc2cc(NC(=O)C3CCCO3)ccc21` (centres undefined), the cell count in test [1] came out at 790. Also, the inhibition in test [1] is -8.1% (inactive); in test [3], -31.8% (inactive); in test [7], 3.9% (inactive); in test [8], 13.5% (inactive). Moreover, the inhibition of aggregation in test [2] is 13.1% (inactive). Moreover, the nuclei count in test [2] and in test [3] was 111% throughout. For the same compound, in test [4], the fluorescence slope is -0.379 (inactive). Further, in test [5], the NADPH fluorescence slope is 5.7e-07 (inactive). For the same compound, the slope in test [6] is 0.00421 (inactive).

Consider `CC(CCc1ccccc1)NC(=O)C1CCCN(c2nnc(-n3cccc3)s2)C1` (centres undefined), for which the cell count in test [1] came to 585. Besides, the inhibition in test [1] is 5.8% (inactive); in test [3] it was -42.8% (inactive); in test [7], 8.13% (inactive); in test [8], 18.5% (inactive). For the same compound, the inhibition of aggregation in test [2] was -2.5% (inactive). The nuclei count worked out at 99.3% in test [2] and 102% in test [3]. For the same compound, the fluorescence slope in test [4] was -0.57 (inactive). Also, the NADPH fluorescence slope in test [5] is -3.2e-05 (inactive). Besides, the slope in test [6] was 0.00444 (inactive).

With `CCCCn1nnc(NC(=O)c2cc3ccccc3o2)n1`, the cell count in test [1] came to 615. Further, the inhibition in test [1] was 2.2% (inactive); in test [3], -13.4% (inactive); in test [7], -19% (inactive); in test [8], -27.4% (inactive). The inhibition of aggregation in test [2] was 3.5% (inactive). In addition, the nuclei count worked out at 106% in test [2] and 90.8% in test [3]. Further, the fluorescence slope in test [4] was -0.468 (inactive). In test [5], the NADPH fluorescence slope was 1.2e-05 (inactive). Moreover, the slope in test [6] was 0.00257 (inactive).

Turning to `C=CCn1c(C)cc(C(=O)CSc2nc3ccccc3o2)c1C`, the cell count in test [1] was 615. In addition, the inhibition is -8.9% (inactive) in test [1], -58.1% (inactive) in test [3], -26.5% (inactive) in test [7] and -136% (inactive) in test [8]. For the same compound, the inhibition of aggregation in test [2] is -16.3% (inactive). For the same compound, the results for the nuclei count in test [2] and in test [3] were 105% and 104%, respectively. Further, in test [4], the fluorescence slope is -0.595 (inactive). The NADPH fluorescence slope in test [5] was -5.9e-05 (inactive). Further, the slope in test [6] was 0.00586 (inactive).

Turning to `COc1ccc(S(=O)(=O)Nc2ccc(F)c(Cl)c2)cc1OC`, in test [1], the cell count was 657. Also, the inhibition in test [1] was -18.6% (inactive); in test [3] it was 57.8% (inactive); in test [7], 12.4% (inactive); in test [8], 35.2% (inactive). For the same compound, the inhibition of aggregation in test [2] was -7.4% (inactive). Also, the nuclei count in test [2] was determined as 111%; in test [3], 63%. Further, the fluorescence slope in test [4] is -0.431 (inactive). Further, the NADPH fluorescence slope in test [5] is -2e-05 (inactive). The slope in test [6] was 0.00392 (inactive).

Take `O=C(OCCN(CCOC(=O)c1ccncc1)S(=O)(=O)c1cccs1)c1ccncc1`: in test [1], the cell count stood at 888. Further, the inhibition in test [1] is 10.8% (inactive); in test [3], -180% (inactive); in test [7], 7.42% (inactive); in test [8] it was 11.5% (inactive). Further, the inhibition of aggregation in test [2] is -22.1% (inactive). The nuclei count is 110% in test [2] and 123% in test [3]. For the same compound, the fluorescence slope in test [4] was -0.581 (inactive). In test [5], the NADPH fluorescence slope was 1e-05 (inactive). Further, the slope in test [6] is 0.00486 (inactive).

For `Cc1cc(C)n(-c2cc(N3CCOCC3)ncn2)n1`, the cell count in test [1] came to 690. Also, the inhibition was -9.8% (inactive) in test [1], -69.3% (inactive) in test [3], 2.82% (inactive) in test [7] and 0.822% (inactive) in test [8]. Also, in test [2], the inhibition of aggregation is 3% (inactive). In addition, the nuclei count in test [2] was 89.8%; in test [3], 125%. Moreover, in test [4], the fluorescence slope is -0.436 (inactive). The NADPH fluorescence slope in test [5] is -3.4e-06 (inactive). Besides, the slope in test [6] is 0.00484 (inactive).

`O=C(Nc1ccc2c(c1)nc1n2CCN(Cc2ccccc2)C1)c1cccs1`: the cell count in test [1] came to 420. The inhibition in test [1] was -13.3% (inactive); in test [3] it was 11.1% (inactive); in test [7] it was -17.8% (inactive); in test [8] it was -84.2% (inactive). Besides, the inhibition of aggregation in test [2] was 6.4% (inactive). The nuclei count was 89.3% in test [2] and 73.9% in test [3]. Also, the fluorescence slope in test [4] is -0.461 (inactive). Besides, in test [5], the NADPH fluorescence slope is -0.000271 (inactive). In test [6], the slope was 0.00505 (inactive).

Regarding `CCn1c(=O)c(C(=O)NCCc2ccccc2)c(O)c2ccccc21`, the cell count in test [1] was 724. The inhibition in test [1] was -0.3% (inactive); in test [3], -9.2% (inactive); in test [7], 18.3% (inactive); in test [8], 12.5% (inactive). Further, the inhibition of aggregation in test [2] is -18.1% (inactive). Moreover, the nuclei count in test [2] is 96.4%; in test [3], 104%. For the same compound, the fluorescence slope in test [4] was -0.302 (inactive). The NADPH fluorescence slope in test [5] is -2.8e-06 (inactive). In test [6], the slope was 0.0106 (inactive).

As for `COc1ccccc1C(=O)N1CCN=C1SCc1cccnc1`, the cell count in test [1] was found to be 266. For the same compound, the inhibition is -0.3% (inactive) in test [1], 0.7% (inactive) in test [3], -7.45% (inactive) in test [7] and 6.88% (inactive) in test [8]. The inhibition of aggregation in test [2] is -22.1% (inactive). The nuclei count in test [2] was 103%; in test [3], 97.2%. In addition, the fluorescence slope in test [4] is -0.595 (inactive). Further, the NADPH fluorescence slope in test [5] was -3.9e-05 (inactive). For the same compound, in test [6], the slope is 0.00599 (inactive).

Turning to `Cc1cccc(OCCNC(=O)c2ncn[nH]2)c1`, the cell count in test [1] is 228. Moreover, the inhibition was 4.2% (inactive) in test [1], -263% (inactive) in test [3], 5.98% (inactive) in test [7] and 32.3% (inactive) in test [8]. Moreover, in test [2], the inhibition of aggregation is 1.8% (inactive). In addition, the nuclei count in test [2] came to 100%; in test [3], 144%. Moreover, the fluorescence slope in test [4] is -0.443 (inactive). In addition, the NADPH fluorescence slope in test [5] is -1.6e-05 (inactive). In addition, the slope in test [6] was 0.00209 (inactive).

As to `CC1(C)CC(=O)c2cnc(NC(=O)Cc3ccc(Cl)cc3)nc2C1`, the cell count in test [1] was 382. The inhibition in test [1] was -0.3% (inactive); in test [3], -20.1% (inactive); in test [7], -25% (inactive); in test [8], 18.3% (inactive). Further, the inhibition of aggregation in test [2] was -0.3% (inactive). For the same compound, the nuclei count was found to be 97.2% in test [2] and 115% in test [3]. Further, the fluorescence slope in test [4] is -0.485 (inactive). For the same compound, in test [5], the NADPH fluorescence slope was -4.8e-05 (inactive). For the same compound, in test [6], the slope was 0.00659 (inactive).

On to `O=C(NCc1ccccn1)c1cccs1`, for which, in test [1], the cell count came out at 254. The inhibition in test [1] is 12.5% (inactive); in test [3], -1.8% (inactive); in test [7], -4.29% (inactive); in test [8] it was 5.52% (inactive). The inhibition of aggregation in test [2] was 2.9% (inactive). The nuclei count came to 91.4% in test [2] and 95.7% in test [3]. Besides, in test [4], the fluorescence slope is -0.479 (inactive). Moreover, the NADPH fluorescence slope in test [5] is -5.3e-05 (inactive). Besides, in test [6], the slope was 0.00519 (inactive).

In the case of `CCCn1c(SCC(=O)Nc2ccccc2C(=O)OCC)nc2c1c(=O)n(C)c(=O)n2C`, the cell count in test [1] came to 225. Moreover, the inhibition in test [1] is -9.1% (inactive); in test [3], -4.8% (inactive); in test [7], 4.88% (inactive); in test [8] it was 5.62% (inactive). Besides, the inhibition of aggregation in test [2] is -9.7% (inactive). Also, the values for the nuclei count in test [2] and in test [3] were 95.2% and 77.3%, respectively. Moreover, in test [4], the fluorescence slope is -0.402 (inactive). Besides, the NADPH fluorescence slope in test [5] is -3.8e-05 (inactive). Further, the slope in test [6] was 0.00524 (inactive).

The record behind these values is PubChem BioAssay.
